Screens: PubChem, National Center for Advancing Translational Sciences (NCATS)
Hits are enriched below; roughly 4.6% of the tested compounds scored in any of these assays.
D1 PAM: enhances dopamine response at the human D1 receptor; potentiation, % at 10 µM; HEK293 TREx D1 cells, calcium flux, dopamine EC20 potentiation; actives 0.036% (n = 360,000); in the data active = potentiation above about 30%; note: 0% is about no effect
TRHR agonist: activates the human TRH receptor; P34981; TRHR cells, calcium flux fluo-8, FDSS agonist mode; activation, % at 2 µM; actives 0.18% (n = 360,000); AID 493084; note: 0% is about no effect
Target sequence (P34981 whole entry, looked up): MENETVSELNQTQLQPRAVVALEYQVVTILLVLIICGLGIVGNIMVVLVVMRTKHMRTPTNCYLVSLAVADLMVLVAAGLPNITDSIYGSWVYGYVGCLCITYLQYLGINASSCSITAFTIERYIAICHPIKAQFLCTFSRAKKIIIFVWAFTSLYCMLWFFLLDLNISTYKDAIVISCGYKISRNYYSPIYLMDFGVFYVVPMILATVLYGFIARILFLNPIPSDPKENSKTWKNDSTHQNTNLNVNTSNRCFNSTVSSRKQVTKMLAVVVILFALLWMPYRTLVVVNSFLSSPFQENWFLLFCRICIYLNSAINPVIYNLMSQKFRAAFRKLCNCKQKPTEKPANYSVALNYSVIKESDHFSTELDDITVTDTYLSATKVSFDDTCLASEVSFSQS
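Steps: seed TRHR cells overnight; add fluo-8 no-wash Ca dye, RT 30 min–1.5 h; record 10 s baseline; pin-transfer compounds; monitor fluorescence 1 cycle/s for the agonist window. Calcium increases flag candidate agonists.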
TRHR PAM: allosteric enhancers of human TRH receptor; P34981; TRHR cells, fluo-8 calcium fluorescence, EC20 TRH enhancement; enhancement, % at 2 µM; actives 0.66% (n = 360,000); in the data active = enhancement above about 30%; note: 0% is about no effect
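Enhancer read-out: after compound pinning and an initial kinetic agonist-mode read, an EC20 of TRH (10 nM final) was injected and fluo-8 calcium signal (Ex 480/Em 530) followed at 1 s/cycle for 100 cycles in TRHR-expressing cells.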
D1 antag: human D1 dopamine receptor antagonism; actives 3.2% (n = 360,000); AID 504652; activity change, negative = inhibition, % at 10 µM; P21728; HEK293 TREx D1 cells, calcium flux, dopamine EC80; hits give low values; in the data active = activity change below about -30%; note: % is set by controls: 0 for no effect and ±100 for the full control effect
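Cells carrying a force-coupled, tetracycline-inducible human D1 receptor report calcium flux. Each well gets a 10 s baseline, compound with 180 s monitoring, then an EC80 dopamine stimulus with a second 180 s kinetic read.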
D1 ag: human D1 receptor agonism; actives 1% (n = 360,000); activation, % at 2 µM; HEK293 T-REx D1 cells, calcium flux, agonist mode; P21728; note: 0% is about no effect
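Inducible HEK293 T-REx D1 cells, force-coupled to calcium signalling, were plated at 4000 cells/well with tetracycline and held overnight at 30 C. After no-wash calcium dye loading, compound-evoked calcium rise over 180 s flagged agonists.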
Active calls of the source: *; . = not tested or not shown. Cut-off read from the data, not from the text of the source, unless noted: active = activation above about 30%; inactive = the rest.

SMILES | D1 PAM | TRHR agonist | TRHR PAM | D1 antag | D1 ag
CCCc1nn2c(=O)cc(COC(=O)c3cccs3)nc2s1 | -5 | 0 | 3 | 6 | 7
Cc1cc(C)cc(NS(=O)(=O)c2coc(C(N)=O)c2)c1 | -6 | 0 | 4 | -7 | 4
O=C(/C=C/c1cn(CC(O)CN2CCCCCC2)c2ccccc12)c1cccs1 (stereo unspecified) | -8 | 11 | 5 | -21 | 77*
COc1ccc(-c2nn(-c3ccccc3)cc2/C=N/NC(=O)c2cccc(S(=O)(=O)Nc3ccccc3Cl)c2)cc1 | -14 | 0 | -25 | -36* | 2
Oc1ccccc1N1CCN(C(=S)Nc2ccc(SC(F)F)cc2)CC1 | 2 | 2 | -2 | -15 | 4
COc1ccccc1C(=O)n1nc(-c2ccco2)nc1N | -2 | 0 | -14 | -82* | 0
CC(C)c1nnc(SCC(=O)NC(C)(C)C)n1C | 2 | 1 | -1 | -3 | 2
Cc1ccc(NC(=O)COc2ccc(CCO)cc2-n2nc3ccccc3n2)cc1C | -9 | 1 | -3 | -72* | 5
CCC(=O)C1=C(c2ccc(Cl)cc2)N(C(=O)CC)n2c(C)nnc2S1 | -3 | 0 | -7 | . | 3
Cc1ccc(Nc2nc(C)cc(C)n2)c(C(=O)O)c1 | -2 | 0 | 8 | 2 | 2
O=S(=O)(Nc1cccc(C(F)(F)F)c1)c1ccc(-c2cnc(C3CC3)o2)cc1 | -1 | 1 | -5 | 4 | 1
COc1c(Cl)cc(C(=O)Nc2ccccc2C(=O)O)cc1Cl | 6 | 0 | 2 | -37* | 3
CCn1c(=N)n(CC(O)COc2ccccc2)c2ccccc21 (stereo unspecified) | -2 | 0 | 4 | 9 | 4
COCCNC(=S)N1CCCN(c2nc3cc(C)ccc3cc2C#N)CC1 | -3 | 0 | 0 | -21 | 4
N#C/C(=C(O)\C=C\c1ccccc1)c1nc2ccccc2[nH]1 | -16 | 1 | 6 | -31* | 3
Cc1ccc(C(=O)NC2(C(F)(F)F)C(=O)Nc3c2c(=O)[nH]c(=O)n3CCc2ccccc2)cc1 (stereo unspecified) | -6 | 1 | -10 | -40* | 0
Cc1ccc(S(=O)(=O)N(C)c2ccc(OCC(=O)Nc3nc(-c4ccccc4)cs3)cc2)cc1 | -7 | 0 | -3 | -37* | 7
O=C(COc1cccnc1[N+](=O)[O-])N1CCN(S(=O)(=O)c2ccccc2)CC1 | -2 | 0 | 0 | 1 | 0
COc1ccc(-c2noc(CCC(=O)Nc3cccc(C)c3)n2)cc1 | -4 | -1 | 2 | -45* | 6
Cc1ccc(-c2nc3ccccc3o2)cc1NC(=O)Cc1ccc(Cl)cc1 | -1 | -1 | 1 | 2 | -2
COc1ccc(NC(=O)c2c(-c3ccccc3)c(-c3ccccc3)nn(C)c2=O)c(OC)c1 | 3 | -2 | -1 | 10 | 3
CCCCCCSc1ccc(-c2nc3ccc(C)cn3c2NCc2ccccc2)cc1OC | -9 | 0 | 1 | 13 | 2
c1nc2sc3c(c2c2nnnn12)CCCC3 | -5 | 0 | -1 | -4 | 1
CCc1ccc(-c2nc(CN3CCC(C(=O)N4CCN(c5ccccn5)CC4)CC3)c(C)o2)cc1 | -6 | 0 | 4 | -55* | 168*
COc1ccc(C(=O)Nc2ccc3c(c2)nc(CCNC(C)=O)n3C)cc1 | 1 | 1 | 31* | -5 | 3
SMILES | D1 PAM | TRHR agonist | TRHR PAM | D1 antag | D1 ag
CC(CNC(=O)CCCn1c(=O)c2cccn2c2ccccc21)c1ccccc1 (stereo unspecified) | -2 | 0 | -8 | -6 | 1
Cc1cc(CSC(=N)N)c(CSC(=N)N)cc1C | -3 | 1 | -23 | -95* | 2
CCOCCCNC(=O)CCc1nnc2ccc(N3CCN(c4cccc(OC)c4)CC3)nn12 | -3 | 0 | 2 | -3 | 1
COc1cc(CNCCc2ccccc2)cc(Cl)c1OCc1ccccc1 | 17 | -2 | 9 | 12 | 40*
CCCN1CC=C2C(C#N)=C(N)C(C#N)(C#N)C(c3cccc(OC)c3OC)C2C1 (stereo unspecified) | 0 | 7 | 4 | -3 | 34*
c1ccc2[nH]c3cc4ncnc4cc3nc2c1 | 3 | 14 | 10 | -1 | 33*
Cc1noc(C)c1C(=O)Nc1cccc(S(=O)(=O)N2CCCCC2)c1 | 0 | 0 | -1 | -3 | 1
